Consider 40 compounds from PubChem BioAssay (NCATS).

Records with an inconclusive call do not appear. Calls of active or inactive are those of the source. Calls come from the whole dose curve; as a rule, active = well fitted curve in the direction sought with a large enough effect; inconclusive = small, poorly fitted or top-dose-only effect, or another doubt; inactive = no such curve, though single readings can be large or run the other way.
Potency is the fitted concentration of half-maximal effect.

A short description of the assay: qHTS for Inhibitors of the vitamin D receptor (VDR): Hit Validation using a Texas Red Assay (AID 602201). To be noted: VDR coregulator binding, Texas Red fluorescence polarization, agonist-bound VDR ligand-binding domain; series mostly up to 57.1 µM. The procedure, abridged: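 After a 2-hour room-temperature incubation, polarization of Texas-Red emission was read (Ex 595 nm/Em 615 nm). Final mix contained 7 nM Texas Red, 1.5 uM VDR-LBD and LG19078.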
For orientation: qHTS replaces the single test concentration by a dilution series.
As for `Cc1cccc(/C=C/C(=O)c2ccc([N+](=O)[O-])o2)c1`, the Potency was 1.78 µM (active). Next, `Cc1oc2c(c1C(=O)c1ccc(Cl)cc1)C(=O)C(=O)c1ccccc1-2`: 3.98 µM (active); `O=C(Nc1nnc(COc2ccc(Cl)cc2)s1)c1ccco1`: “inactive”; `O=C1OC(NC(=O)c2ccccc2)C(n2cc(CO)nn2)=C1Cl` (stereo not given): “inactive”. Take `O=C(/C=C/c1cccc([N+](=O)[O-])c1)c1ccc2c(c1)OCCO2`: the Potency was 14.1 µM (active). As to `Cc1c(Cc2ccc3c(c2)OCO3)sc(NC(=O)c2cccc3ccccc23)c1C(N)=O`, the Potency was 28.2 µM (active). As for `CC(C)(C)c1nnc(NS(=O)(=O)c2ccc([N+](=O)[O-])cc2)s1`, the Potency is 25.1 µM (active). On to `O=C(Cc1ccccc1Cl)NC1(O)C(=O)c2ccccc2C1=O`, for which the Potency entry was “inactive”. For `c1ccc(CCc2nn3c(Cc4ccccc4)nnc3s2)cc1`, the Potency is 28.2 µM (active). As to `CNc1ccc(Br)cc(C(=O)/C=C/c2cccc(Cl)c2Cl)c1=O`, the Potency is 3.55 µM (active). With `Oc1ccc(N=C/C=C/c2cccc(Br)c2)cc1-c1nc2ccccc2s1`, the Potency is 15.8 µM (active). For the compound `CCOc1cc(/C=C2\COc3ccccc3C2=O)cc(Br)c1OCC(=O)N(C)C`, the Potency entry is “inactive”. Regarding `COc1ccc(OC)c2c1C(=O)C(Cl)=C(Cl)C2=O`, the Potency was 7.08 µM (active). As to `CC(C)c1ccc(/C=C/c2[nH]c(=O)[nH]c(=O)c2[N+](=O)[O-])cc1`, the Potency entry was “inactive”. Take `CC(=O)Nc1cccc(C(=O)/C=C/c2ccc(C)cc2)c1`: the Potency entry is “inactive”. Next, `COc1ccc(Cl)cc1NC(=O)CCS(=O)(=O)c1nc(-c2cccs2)cc(C(F)(F)F)n1`: 11.2 µM (active); `Nc1cc(S(=O)(=O)Nc2ccccc2Cl)ccc1N1CCCCC1`: 5.62 µM (active); `O=C(O)/C=C/C(=O)c1ccc2c(c1)NC(=O)CO2`: “inactive”. Next, `CCN(CC)c1ccc(NC(=O)c2ccccc2)cc1S(=O)(=O)Nc1ccccc1OC`: 10 µM (active). With `CCOC(=O)/C(C#N)=C1/C(=O)N(Cc2ccccc2)c2ccccc21`, the Potency result was “inactive”. Take `S=C(NNc1ccnc2cc(Cl)ccc12)Nc1ccccc1Cl`: the Potency was 14.1 µM (active). On to `CCS(=O)(=O)c1ncc(Cl)c(C(=O)N2CCN(c3cccc(Cl)c3)CC2)n1`, for which the Potency was 2.82 µM (active). Next, `CC(C)(C)c1cc(=O)n(-c2ccccc2)[nH]1`: 12.6 µM (active). Next, `O=C1C(C2=C(O)c3ccccc3C2=O)=Nc2ccccc21`: “inactive”.

On to `Cc1ccc(NC(=O)c2nc(S(=O)(=O)Cc3ccccc3F)ncc2Cl)cc1`, for which the Potency is 2.82 µM (active).

Regarding `CCn1c(CSc2nnc(-c3ccncc3)n2CCOC)nc2cc(C(=O)O)ccc21`, the Potency is 15.8 µM (active). Regarding `COc1cccc(/C=C2\C(=O)N(c3cccc(C)c3)C(=O)c3ccccc32)c1`, the Potency was 14.1 µM (active). On to `O=[N+]([O-])c1c(NCCCO)cc(Sc2ccc(Cl)cc2)c2nonc12`, for which the Potency was 15.8 µM (active).

Take `CC(C)(C)C(=O)Nc1ccc2c(c1)C(=O)C(=O)c1ccccc1-2`: the Potency was 3.16 µM (active). Next, `CCSc1nnc(NC(=O)c2nc(S(=O)(=O)Cc3ccc(F)cc3)ncc2Cl)s1`: 3.16 µM (active); `O=C(/C=C/c1ccccc1Cl)c1cccnc1`: “inactive”; `Oc1cc2c(cc1C(c1ccc(Cl)c(Cl)c1)N1CCCC1)OCO2` (stereo not given): 8.91 µM (active).

Regarding `CCOC(=O)CS(=O)(=O)c1nc(-c2ccccc2)cc(C(F)(F)F)n1`, the Potency result is “inactive”. Next, `O=C(Nc1nc(-c2ccccn2)cs1)c1cc(Cl)ccc1[N+](=O)[O-]`: “inactive”. Next, `CCc1ccc(-n2nc3cc(C)c(N)cc3n2)cc1`: 15.8 µM (active); `Cc1cccc(CS(=O)(=O)c2ncc(Cl)c(C(=O)NCc3ccccc3)n2)c1`: “inactive”; `O=C(CCN1CCc2ccccc2C(O)(c2ccccc2)C1)c1ccc2c(c1)OCCO2` (stereo not given): “inactive”. Next, `O=C(/C=C/c1ccccc1F)c1cccc([N+](=O)[O-])c1`: 3.16 µM (active); `O=C(COc1ccc(Cl)cc1)Nc1sc2c(c1C(=O)Nc1cccc(Cl)c1)CCCC2`: 8.91 µM (active); `COc1ccc(/C=C/C(=O)c2ccc([N+](=O)[O-])o2)cc1OC`: 10 µM (active).
